ST2 inh – inhibitors of human ST2 (IL1RL1) binding to IL-33; Q01638; AlphaLISA ST2-Fc/biotin-IL-33 interaction, 1 h; inhibition, % for hits at 17 µM; hit rate 2.3% among 78,000; in the data active = inhibition above about 30%
Target sequence (Q01638 whole entry, looked up): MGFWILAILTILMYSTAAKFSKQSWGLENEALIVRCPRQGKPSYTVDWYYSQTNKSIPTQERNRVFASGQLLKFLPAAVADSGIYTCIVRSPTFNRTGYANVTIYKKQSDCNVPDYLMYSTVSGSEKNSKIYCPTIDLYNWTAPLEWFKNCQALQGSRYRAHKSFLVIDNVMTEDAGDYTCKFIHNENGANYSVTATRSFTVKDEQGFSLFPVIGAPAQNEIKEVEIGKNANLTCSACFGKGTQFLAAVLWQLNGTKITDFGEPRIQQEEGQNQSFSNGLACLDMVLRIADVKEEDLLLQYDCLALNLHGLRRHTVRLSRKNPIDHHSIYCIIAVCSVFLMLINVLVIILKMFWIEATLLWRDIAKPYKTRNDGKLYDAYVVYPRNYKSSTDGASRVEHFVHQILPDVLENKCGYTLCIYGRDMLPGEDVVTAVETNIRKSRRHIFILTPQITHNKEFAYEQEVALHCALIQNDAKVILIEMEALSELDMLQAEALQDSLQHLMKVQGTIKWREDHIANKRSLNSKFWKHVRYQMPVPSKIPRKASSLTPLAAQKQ
* hit, by the source's call; i = inactive. Many of the other results were omitted from the sample, so hits are more common in it than they were.

SMILES	ST2 inh
CCN(Cc1cnc(N)nc1)CC1CCOCC1	i
CCn1cc(C(=O)NCCN2CCOCC2)c2cc(OC)c(OC)cc2c1=O	i
COc1ccccc1C1C(C#N)=C(C(=C=[N-])C#N)NC(O)(C2CC2)C1[n+]1ccc(C)cc1 (stereo not drawn)	i
Cc1ccc(NC(=O)c2c([N+](=O)[O-])cnn2C)c(C)c1	i
CN(Cc1ccccc1)Cc1cn([C@H]2CO[C@H]3[C@@H]2OC[C@@H]3NS(=O)(=O)Cc2ccccc2)nn1	i
COc1cc([N+](=O)[O-])cc(CN2CCN(c3ccccc3F)CC2)c1O	i
COc1ccc(C=Nc2ccc(O)cc2)c(OC)c1	32%*
CC(=O)Nc1ccccc1/C=C/c1ccc2c(C)ccc(O)c2n1	i
Cc1nonc1CN(C)Cc1cn(Cc2ccccc2)nc1-c1ccc2c(c1)OCO2	i
COc1cc(/C=C(\C#N)c2nc3ccccc3s2)cc(OC)c1OC	34%*
COc1ccc(CCC(=O)Nc2ccc(N(C)C)cc2)cc1	46%*
CCOc1ccccc1OCCOc1ccccc1C=O	i
COc1ccc2nc3oc(C(=O)Nc4ccccc4F)cc3cc2c1	i
N#CC1=C(N)Oc2n[nH]c(-c3ccc4ccccc4c3)c2C1c1ccccc1 (stereo not drawn)	i
COc1ccc(OCC(=O)NCc2ccco2)cc1	i
Cc1ccc(N=Cc2nc(-c3ccc(Br)cc3)oc2O)cc1Cl	i
O=C(O)c1ccncc1-c1nc2ccccc2s1	i
O=C1N=C(N2CCCC2)S/C1=C\c1ccccc1O	i
CC(C)c1nnc2sc(CC3CCS(=O)(=O)CC3)nn12	i
Cc1nc(CCNC(=O)c2cn(CC3COc4ccccc4O3)nn2)sc1C (stereo not drawn)	i
O=C(c1ccccc1Cl)N1CCN(c2ccccc2)CC1	i
Nc1nc(-c2ccccc2)cs1	i
Cc1nc2ccccc2c2c1C(=O)N(c1cccc(Cl)c1)C2=O	i
COc1ccc(-c2noc([C@@H]3C[C@H](NC(=O)Nc4ccc(C)cc4)CN3C)n2)cc1	i
CCOC(=O)C(C)(C)Sc1nc2c(c(=O)n1-c1ccc(OCC)cc1)SCC2	43%*
SMILES	ST2 inh
CCCc1nc2nc[nH]n2c(=O)c1NC(=O)Nc1ccc(Br)c(C)c1	i
N#Cc1nc(-c2ccc(F)cc2)oc1NCc1ccco1	i
O=[N+]([O-])c1ccc(Nc2nc(N3CCOCC3)nc(N3CCOCC3)n2)cc1	i
Cc1cccc(NS(=O)(=O)c2ccc3[nH]c(=O)[nH]c3c2)c1	i
CCc1ccc(N(CC)S(=O)(=O)c2cccc3nonc23)cc1	i
NC(=O)c1cnc2n1CCN(C(=O)c1ccc3ncsc3c1)C2	i
Oc1c(C=NCc2ccc(Cl)cc2Cl)[nH]c2ccc(Br)c(Cl)c12	i
CCOc1ccc(-n2c(C)nc3c(cnn3-c3ccc(F)cc3)c2=O)cc1	i
COC(=NS(=O)(=O)c1ccc(Cl)cc1)c1ccccc1	i
Cc1ccc(OCC(=O)Nc2ccc(N3CCCC3)cc2)cc1C	59%*
COc1ccc(-c2cc3c(n(C)c2=O)CCN(C(=O)C2Cc4ccccc4O2)C3)c2ccc(C)nc12 (stereo not drawn)	i
COC(=O)c1ccc(-n2nnnc2SCc2ccccc2C)cc1	i
COc1ccc(C(=O)ON=C2c3ccccc3-c3ccccc32)cc1	40%*
C=CCOc1ccc(/C=C2\C(=O)NN(c3cccc(Br)c3)C2=O)cc1OC	34%*
COc1ccc(-c2cc3cc(Br)ccc3oc2=O)cc1	i
COc1ccc(S(=O)(=O)N2C[C@@H]3C[C@H](C2)c2ccc(NC(=O)c4cnccn4)c(=O)n2C3)cc1	i
COc1cccc(NC(=O)CCC2CCN(S(=O)(=O)c3sccc3C)CC2)c1	i
CCC1(CC)OC(c2cccn2-c2ccc([N+](=O)[O-])cc2)Nc2ccccc21 (stereo not drawn)	54%*
O=C(N=c1scc(-c2ccc(Cl)cc2)n1Cc1ccco1)c1ccccc1	i
Cc1cc(Br)cc2c1N(C)C(=O)C2=O	i
Nc1ccc(-c2ccc3ccccc3n2)cc1	i
COC[C@H]1CCCN1Cc1cccc(C(=O)Nc2ncc(C)s2)c1	i
CC1=CC(C)(C)Nc2ccc(OC(=O)c3ccc4c(c3)OCO4)cc21	30%*
COc1ccc(N2CCN(C(=O)c3cc4c(=O)n5ccccc5nc4n3C)CC2)cc1	i
COc1ccc(/C=C/c2nc(-c3ccccc3O)n(-c3ccccc3)n2)cc1OC	36%*
O=C(O)C(CO)Nc1ncnc2ccccc12 (stereo not drawn)	i
O=[N+]([O-])c1cc(C(F)(F)F)ccc1N1CCN(S(=O)(=O)c2ccccc2)CC1	i
O=c1c2ccccc2cnn1CCNC1CCSC1 (stereo not drawn)	i

From PubChem BioAssay
